Laboratory results taken from PubChem BioAssay (NCATS).
Several values for one entry are separate records, joined by “and”; a condition that tells them apart may be missing. Equal values may be shown once. Inconclusive results are not listed. Where a call stands in place of a potency, no number is given. Activity calls are given as the source filed them. Calls come from the whole dose curve.

Columns and labels:
[1] = Cytotoxicity counterscreen for inhibitors of SARS-CoV-2 cell entry (AID 1645845); note: nearly all actives have a fitted effect of over 50% in size
Summary of the method: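 Expi293F/hACE2 cells seeded overnight; cpd pin-transferred in DMSO, 1 h preincubation, + media, 48 h 37 C 5% CO2; ATPLite 1step luminescence; normalized to cells and no cells.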

[2] = Primary qHTS to identify inhibitors of SARS-CoV-2 cell entry (AID 1645846); details: activity change, negative = inhibition: at 57.1 µM (top of the series) unless noted; note: nearly all actives have a fitted effect of over 45% in size
Summary of the method: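 Luminescence readout (Bright-Glo luciferase) 48 h after pseudoparticle addition. HEK293-ACE2 cells, 1500/well; compound pre-incubation 1 h; Normalized to spike PP and bald PP.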

## C[C@H]1O[C@@H](n2cc(F)c(=O)[nH]c2=O)[C@H](O)[C@@H]1O
[1]
  Potency: inactive
[2]
  activity change, negative = inhibition: -10.7% and -12.7%

## O=C(O)CCCCCCCC(=O)O
[1]
  Potency: inactive
[2]
  Potency: inactive

## CCOC(=O)[C@H](CCc1ccccc1)N[C@H]1CCCN2CCC[C@@H](C(=O)O)N2C1=O
[1]
  Potency: inactive
[2]
  activity change, negative = inhibition: -27.1%

## CCCCCCCCCCCCOCCO
[1]
  Potency: inactive
[2]
  activity change, negative = inhibition: -19.3%

## NC(N)=NC(=O)Cc1c(Cl)cccc1Cl
[1]
  Potency: inactive
[2]
  Potency: inactive

## CC(=O)Nc1c(I)c(NC(C)=O)c(I)c(C(=O)O)c1I
[1]
  Potency: inactive
[2]
  activity change, negative = inhibition: -1.67%

## COc1cc2c3cc1Oc1cc(ccc1O)C[C@@H]1c4c(cc(OC)c(O)c4Oc4ccc(cc4)C[C@@H]3N(C)CC2)CC[N+]1(C)C
[1]
  Potency: inactive
[2]
  Potency: inactive

## CC(=O)OCC1=C(C(=O)O)N2C(=O)[C@@H](NC(=O)Cc3cccs3)[C@H]2SC1
[1]
  Potency: inactive
[2]
  activity change, negative = inhibition: 1.38%

## CC(=O)Nc1ccc(S(=O)(=O)Nc2cc(C)on2)cc1
[1]
  Potency: inactive
[2]
  Potency: inactive

## CC(=O)OCC(=O)[C@@]1(O)CC[C@H]2[C@@H]3CCC4=CC(=O)C=C[C@]4(C)[C@@]3(F)[C@@H](O)C[C@@]21C
[1]
  Potency: inactive
[2]
  activity change, negative = inhibition: 2.18%

## CC12CCC(CC1)C(C)(C)O2
[1]
  Potency: inactive
[2]
  Potency: inactive

## CC(=O)NC[C@H]1CN(c2ccc(N3CCOCC3)c(F)c2)C(=O)O1
[1]
  Potency: inactive
[2]
  activity change, negative = inhibition: -4.07%

## C[N+](C)(CCOc1ccccc1)Cc1cccs1
[1]
  Potency: inactive
[2]
  activity change, negative = inhibition: -23%

## CCCNC(C)C(=O)Nc1c(C)csc1C(=O)OC (stereo not drawn)
[1]
  Potency: inactive
[2]
  Potency: inactive

## Cc1ccc(C(C)C)c(O)c1
[1]
  Potency: inactive
[2]
  activity change, negative = inhibition: -6.21%

## CC(C)CN(C[C@@H](OP(=O)(O)O)[C@H](Cc1ccccc1)NC(=O)O[C@H]1CCOC1)S(=O)(=O)c1ccc(N)cc1
[1]
  Potency: inactive
[2]
  activity change, negative = inhibition: -18.7%

## CN1C(CSCC(F)(F)F)Nc2cc(Cl)c(S(N)(=O)=O)cc2S1(=O)=O (stereo not drawn)
[1]
  Potency: inactive
[2]
  activity change, negative = inhibition: -21.3%

## CC1(C)O[C@@H]2C[C@H]3[C@@H]4CCC5=CC(=O)C=C[C@]5(C)[C@@H]4[C@@H](O)C[C@]3(C)[C@]2(C(=O)CO)O1
[1]
  Potency: inactive
[2]
  Potency: inactive

## CCn1cc(C(=O)O)c(=O)c2cnc(N3CCCC3)nc21
[1]
  activity change, negative = cytotoxicity: 1.65% [at 11.3 µM] (inactive)
[2]
  activity change, negative = inhibition: 0.588% [at 11.3 µM]

## CCCOC(=O)c1ccccc1
[1]
  Potency: inactive
[2]
  Potency: inactive

## OCCc1ccccc1
[1]
  Potency: inactive
[2]
  Potency: inactive

## NC(N)=NCCN1CCCCCCC1
[1]
  activity change, negative = cytotoxicity: 0.589% [at 0.702 µM] (inactive)
[2]
  outcome: inactive [at 0.702 µM]

## COc1ccc(C(=O)c2ccccc2)c(O)c1
[1]
  Potency: inactive
[2]
  Potency: inactive

## Cc1c(C(C)C)c(=O)n(-c2ccccc2)n1C
[1]
  Potency: inactive
[2]
  activity change, negative = inhibition: -4.29%
